“And” between values parts separate entries of the source, which are not always exact repeats. Identical values can stand only once. Records with an inconclusive call do not appear. Where a call stands in place of a potency, no number is given. Unmarked numbers belong to inactive results. The source made the active and inactive calls. Calls follow the shape of the dose curve; as a rule, active = well fitted curve in the direction sought with a large enough effect; inconclusive = small, poorly fitted or top-dose-only effect, or another doubt; inactive = no such curve, though single readings can be large; an effect the other way counts as inactive or inconclusive. Where a SMILES comes first, the peptide text is derived from it. [ ]: non-standard residue; d: D form. pGlu = O=C1CC[C@@H](C(=O)O)N1
Columns and labels:
[1] = target: Cytochrome P450 3A7 (Homo sapiens) (UniProt P24462); assay: Cytochrome P450 family 3 subfamily A member 7 (CYP3A7) small molecule antagonists: luciferase biochemical qHTS assay (AID 1963596); details: P450-Glo CYP3A7 enzyme luminescence, 1 h; series mostly up to 57.4 µM; also: nearly all actives have a fitted effect of over 40% in size
Sequence of Cytochrome P450 3A7 (Homo sapiens) (P24462 whole entry, looked up): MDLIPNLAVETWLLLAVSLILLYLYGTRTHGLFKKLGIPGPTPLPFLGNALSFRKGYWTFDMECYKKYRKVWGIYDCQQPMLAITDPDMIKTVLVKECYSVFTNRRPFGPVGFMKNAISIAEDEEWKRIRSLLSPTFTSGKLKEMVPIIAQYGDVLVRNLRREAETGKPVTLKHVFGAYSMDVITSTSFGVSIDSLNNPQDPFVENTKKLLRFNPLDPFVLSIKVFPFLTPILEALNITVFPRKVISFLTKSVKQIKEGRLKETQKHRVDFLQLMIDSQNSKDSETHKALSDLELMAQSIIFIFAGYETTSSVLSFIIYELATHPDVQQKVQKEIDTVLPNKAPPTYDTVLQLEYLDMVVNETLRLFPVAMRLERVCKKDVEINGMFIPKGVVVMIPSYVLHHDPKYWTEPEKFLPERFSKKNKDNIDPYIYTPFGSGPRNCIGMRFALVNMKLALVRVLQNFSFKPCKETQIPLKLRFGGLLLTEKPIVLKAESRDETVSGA
How it was run: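 In this luminescent screen, enzyme and proluciferin substrate meet test compound for 10 min before NADPH regeneration solution drives a 1 h room-temperature reaction; detection reagent halts turnover and luminescence is read 20 min later.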

[2] = Viability qHTS for spleen associated tyrosine kinase inhibitor (SYKi) naive MV4-11 cells (AID 1963823); details: MV4-11 AML viability, CellTiter-Glo luminescence, 72 h; series mostly up to 45 µM; also: nearly all actives have a fitted effect of over 40% in size; also: potency is read from the fitted curve at half-maximal effect
How it was run: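 Cells: MV4-11, SYK inhibitor naive, 500 per well. Treatment: library compounds, 72 hr, 37 C, 5% CO2. Read-out: CellTiter-Glo luminescence after 10 min RT.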

[3] = Viability qHTS for spleen associated tyrosine kinase inhibitor (SYKi) drug resistant MV4-11 cells (AID 1963824); details: SYKi-resistant MV4-11 viability, CellTiter-Glo, 72 h; series mostly up to 45 µM; also: nearly all actives have a fitted effect of over 35% in size; also: potency is read from the fitted curve at half-maximal effect
How it was run: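 CellTiter-Glo luminescence, read 10 min after reagent addition, reports viability after a 72 hr compound exposure. Cells are an MV4-11 line made resistant to SYK inhibition, seeded at 500 per well onto compound-containing plates.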

[4] = Cellular viability qHTS for adrenocortical cancer (ACC) cell line SW-13 (AID 1963989); details: SW-13 ACC cells viability, CellTiter-Glo, 48 h; activity (max response): hits give low values; also: nearly all actives have a fitted effect of over 65% in size; also: potency is read from the fitted curve at half-maximal effect;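 as to activity (max response): cells grown in serum-free medium with ITS supplement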
How it was run: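 48 h treatment, SW-13 in ITS/DMEM serum-free; doses up to 46 uM; readout CellTiter-Glo luminescence; curve fit four-parameter logistic.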

[5] = Cellular viability qHTS for adrenocortical cancer (ACC) cell line NCI-H295R (AID 1963990); details: CellTiter-Glo ATP luminescence, 48 h; series mostly up to 46.1 µM; also: nearly all actives have a fitted effect of over 60% in size
How it was run: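 Compound titrations (up to 46 uM final) are applied to NCI-H295R cultures for 48 h at 37C. Viable cell number is estimated by CellTiter-Glo signal, normalised to DMSO and doxorubicin controls.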

Row | SMILES | Potency [1] | Potency [2] | Potency [3] | Potency [4] | activity (max response) [4] | Potency [5]
1 | O=c1[nH]c(=O)n([C@H]2C[C@H](O)[C@@H](CO)O2)cc1F | inactive | 29.9 nM (active) and 83.3 nM (active) | 105 nM (active) | 3.66 µM (active) and 3.55 µM (active) | – | –
2 | CC1(C)S[C@@H]2[C@H](NC(=O)C(C(=O)O)c3ccccc3)C(=O)N2[C@H]1C(=O)O (stereo not given in full) | inactive | inactive | inactive | – | 3.14% | –
3 | CN1CC(=O)N/C1=N/C(=O)Nc1cccc(Cl)c1 | inactive | inactive | inactive | – | 2.23% | –
4 | C[N+](C)(C)CCCCCC[N+](C)(C)C | inactive | inactive | inactive | – | 10.1% | –
5 | COc1ccccc1N1CCN(CCCNc2cc(=O)n(C)c(=O)n2C)CC1 | inactive | inactive | inactive | – | 2.85% | –
6 | Cc1cccc(C)c1NC(=O)CN1CCCCCC1 | inactive | inactive | inactive | – | 6.22% | inactive
7 | CCCC(=O)Nc1ccc(OCC(O)CNC(C)C)c(C(C)=O)c1 (stereo not given) | inactive | inactive | inactive | – | 0.0374% | –
8 | O=C1N=C(O)CN1/N=C/c1ccc(-c2ccc([N+](=O)[O-])cc2)o1 | inactive | inactive | inactive | – | 12.2% | –
9 | C/C=C/C(=O)N(CC)c1ccccc1C | inactive | inactive | inactive | – | 5.92% and 3.5% | inactive
10 | O=C(O)/C=C/c1ccc(Cn2ccnc2)cc1 | inactive | inactive | inactive | – | 7.34% and 4.34% | –
11 | O=c1[nH]c(=O)c2ccccc2o1 | inactive | inactive | inactive | – | 6.04% | inactive
12 | CCOCCn1c(C2CCN(CCc3ccc(C(C)(C)C(=O)O)cc3)CC2)nc2ccccc21 | inactive | inactive | inactive | – | 2.01% | –
13 | Cn1c([N+](=O)[O-])cnc1COC(N)=O | inactive | inactive | inactive | – | -4.89% | inactive
14 | O=C(O)[C@@H](O)[C@H](O)[C@H](O)[C@@H](O)C(=O)O | inactive | inactive | inactive | – | 9.05% | –
15 | C[C@H](Nc1ncnc2nc[nH]c12)c1cc2cccc(Cl)c2c(=O)n1-c1ccccc1 | inactive | 11.8 µM (active) | 5.8 µM (active) and 6.61 µM (active) | – | -1.12% | –
16 | CN(C)C(=O)Oc1ccc[n+](C)c1 | inactive | inactive | inactive | – | 13.3% | –
17 | O=C(/C=C/c1ccccc1)OCc1ccccc1 | inactive | inactive | inactive | – | 5.62% | inactive
18 | CCNC(=O)[C@@H]1CCCN1C(=O)[C@H](CCCN=C(N)N)NC(=O)[C@H](CC(C)C)NC(=O)CNC(=O)[C@H](Cc1ccc(O)cc1)NC(=O)[C@H](CO)NC(=O)[C@H](Cc1c[nH]c2ccccc12)NC(=O)[C@H](Cc1cnc[nH]1)NC(=O)[C@@H]1CCC(=O)N1 ([pGlu]HWSYGLRP-NHEt) | inactive | 13.3 µM (active) | inactive | – | 7.58% | –
19 | CC(C)(C)c1nnc(NS(=O)(=O)c2ccccc2)s1 | inactive | inactive | inactive | – | 4.7% | inactive
20 | CC(=O)NCc1c(I)c(NC(C)=O)c(I)c(C(=O)O)c1I | inactive | inactive | inactive | – | 13.2% | –
21 | CC(=O)N/N=C/c1ccc([N+](=O)[O-])o1 | inactive | 18.8 µM (active) | 23700 nM (active) | – | 2.1% | –
22 | C[C@H](O)C(=O)Nc1c(I)c(C(=O)NC(CO)CO)c(I)c(C(=O)NC(CO)CO)c1I | inactive | inactive | inactive | – | 10.3% | inactive
23 | COc1ccc(O)cc1 | inactive | inactive | inactive | – | -1.22% | inactive
24 | Cc1c(F)c(N2CCNC(C)C2)cc2c1c(=O)c(C(=O)O)cn2C1CC1 (stereo not given) | inactive | inactive | inactive | – | -0.964% | inactive
25 | O=C1O[C@H]([C@@H](O)CO)C(O)=C1O | inactive | inactive | inactive | – | 0.904% | inactive
26 | COCCOCC(OC)OC | inactive | inactive | inactive | – | 10.1% | inactive
27 | CN(C)CCOC(=O)COc1ccc(Cl)cc1 | inactive | inactive | inactive | – | 4.85% | inactive
28 | NC1CCN(c2nc3c(cc2F)c(=O)c(C(=O)O)cn3-c2ccc(F)cc2F)C1 (stereo not given) | inactive | inactive | inactive | – | -6.92% | inactive
29 | CCN1CCN(C(=O)N[C@@H](C(=O)N[C@@H]2C(=O)N3[C@@H]2SC(C)(C)[C@H]3C(=O)O)c2ccccc2)C(=O)C1=O | inactive | inactive | inactive | – | 12.1% | inactive
30 | Nc1nc(=O)n([C@@H]2O[C@H](CO)[C@@H](O)[C@@H]2F)cc1I | inactive | inactive | inactive | – | 8.37% | inactive

— PubChem BioAssay (NCATS)
